About 17,000 (4.7%) of roughly 360,000 compounds were called active. Inconclusive results (about 5%) are left out. Rule as the data show it: active = activity change below about -50%; inconclusive = mostly about -30% to -49%; inactive = weaker than that. The list comes from a sample in which actives are over-represented; it also holds similar structures and randomly drawn compounds.
Assay: qHTS for Inhibitors of Inflammasome Signaling: IL-1-beta AlphaLISA Primary Screen
Conditions: THP-1 LPS/ATP IL-1B secretion, 16 h; at 57.5 µM, stronger effect = lower value
Text: Inflammasomes are a set of intracellular multi-protein complexes that enable autocatalytic activation of inflammatory caspases and drive the innate immune response to counter harmful agents. […] A qHTS assay, based on AlphaLISA technology, was developed to screen the Molecular Libraries Small Molecule Repository (MLSMR) to look for novel inflammasome inhibitors. The assay detects IL-1B using AlphaLISA anti-IL-1B acceptor and donor beads. A decreased emission signal, indicating reduced IL-1B secretion, is the desired outcome for this assay. NIH Chemical Genomics Center [NCGC] NIH Molecular Libraries Probe Centers Network [MLPCN] MLPCN Grant: MH095513 Assay Provider: Shyam Biswal Ph.D., Johns Hopkins University Immunity. 2012 Jul 27;37(1):85-95. PMID: 22819042 [2] Curr Pharm Des. 2012;18(16):2320-8. PMID: 22390695
Three microliters containing 3000 THP-1 cells were dispensed into the wells of solid, white, tissue culture treated Greiner 1,536-well plates. Library compounds and positive control, Glyburide, were pin-transferred (23 nL) by a Kalypsys pin-tool equipped with a 1,536-pin array, resulting in final compound concentration ranges of 2.5 nM to 57.5 uM. After 1 hr of cell culture incubation (37 °C, 5% CO2), 1 microL of 1 microg/mL lipopolysaccharide (250 ng/mL, final) and 5 mM ATP (1.25 mM, final) were added to stimulate the cells. After 16 hr of cell culture incubation with the compounds, 1.5 uL of anti-IL-1B acceptor beads (6 ug/mL, final) and biotinylated antibody (0.6 nM, final) were added to the plate, followed by a 1 hr incubation at ambient temperature. To detect the secreted IL-1B, 1.5 uL of AlphaLISA SA-Donor beads (24 ug/mL, final) were added, followed by 30 min of incubation in the dark at ambient temperature. The AlphaLISA signal was read by a PerkinElmer EnVision plate reader with an ultrasensitive luminescence detector and 1536 Plate HTS AlphaScreen aperture (excitation of 680nm and emission of 615nm).
% is scaled to controls: 0 for no effect and ±100 for the full control effect.

Activity change, inactive:
CC[C@@H]1CC2=C(C(=O)OC(C)(C)O2)[C@@H](CC)O1 22.9%
CN(C)c1nnnn1-c1ccc(Cl)cc1 13.4%
Cc1ccc(C(=O)NC(C)C(c2cccs2)N2CCOCC2)cc1C (configuration not stated) -9.25%
COc1cccc(CNc2nc3cc(-c4csc5ccccc45)sc3c(=O)n2C)c1 -22.5%
O=C(NOCc1ccccc1)c1cccc([N+](=O)[O-])c1 -14.2%
C[C@H](CO)N1C[C@H](C)[C@@H](CN(C)C(=O)C2CCCCC2)OCc2cnnn2CCCC1=O 2.8%
O=C(/C=C\c1ccc2c(c1)OCO2)NC1(C(=O)Nc2ccc3c(c2)OCCO3)CCCCC1 -1.03%
O=C(COC(=O)Cc1ccccc1F)NCCc1ccccc1 6.36%
CCOc1ccc(C(C)=O)cc1COC(=O)CNC(=O)c1cccs1 -9.33%
CC(C)(C)OC(=O)CNC(=O)c1[nH]cnc1C(=O)N[C@@H](CCCCN)C(=O)OC(C)(C)C -12.6%
Brc1ccc2nc(N3CCCC3)sc2c1 32.8%
CCCS(=O)(=O)NC(=O)C1(C)CCN(C(=O)c2sccc2C)C1 (configuration not stated) 6.04%
CC(=O)Nc1ccc(NC(=O)COc2ccc(S(=O)(=O)NC(C)c3ccccc3)cc2)cc1 (configuration not stated) 18.3%
O=C(NCCc1ccccn1)c1cc(C(=O)C2CCCCC2)c[nH]1 3.93%
O=S(=O)(NCCc1csc(-c2ccccc2)n1)c1cccnc1 41.8%
COc1ccc(CNC(=O)COC(=O)C2=Cc3ccccc3OC2)cc1 1.65%
CCc1nc2ccc(C(=O)Nc3cccc(OC)c3)cn2c1N(CCC(C)C)CCN(C)C 30.7%
COc1ccc(C2(O)C(=O)Nc3ccccc32)cc1 (configuration not stated) 16%
CCOC(=O)C(C)n1cnc2scc(-c3ccc(C)c(C)c3)c2c1=O (configuration not stated) -7.25%
COc1ccc(C(=O)/C=C/Nc2ccccn2)cc1 -1.59%
O=C(Nc1cccc2c1CCCC2)C1CCN(C(=O)NC2CCCCC2)CC1 15.3%
O=S(=O)(O)c1cc2onnc2c2ccccc12 0%
CCOCCC(=O)Nc1ccc2c(c1)c(=O)n(C)n2-c1ccc2ccccc2c1 87.4%
COc1ccc(C(C)(C)C)cc1NC(=O)CN(C)C1=NS(=O)(=O)c2ccccc21 10.7%
OC(c1ccccc1)c1nc(-c2cnc3ccccc3c2)cs1 (configuration not stated) 32.8%
CCCCn1c(N)c(N(CC(C)C)C(=O)c2cnc(C)cn2)c(=O)[nH]c1=O -2.8%
COc1ccc(NC(=O)C2Cc3c(-c4cccc(NC(C)=O)c4)ccnc3O2)cc1OC (configuration not stated) -14.1%
CCc1ccc([C@@H]2CC(=O)[C@@H]3CN(S(=O)(=O)c4ccc(C)cc4)[C@H](c4ccc(Cl)cc4)C[C@@H]3N2S(=O)(=O)c2ccc(C)cc2)cc1 9.82%
COc1ccc(N)cc1NC(=O)CN1CCOCC1 3.53%
CCCNC(=O)C1(C)CCN(C(=O)c2cc(F)ccc2C)C1 (configuration not stated) 34.1%
C/C(CC(=O)Nc1ccc(Cl)cc1)=N\NC(=O)C(=O)NCCO 11.5%
CC(=O)OCC(C)n1c(=O)c2ccccc2n1C(C)=O (configuration not stated) 21.8%
CC1Cc2nc(SCC(=O)Nc3ccccc3F)n(C)c(=O)c2S1 (configuration not stated) 11.4%
CCCCNC1(C#N)CCN(Cc2ccccc2)CC1 9.53%
CN(C(=O)CN1CCN(c2cc(-c3ccc(OCc4ccccc4)cc3)ncn2)CC1)c1ccccc1 8.46%
COC(=O)[C@]12CCCCC=C1N(CCC1=CCCCC1)C(=O)[C@H](CC(=O)N1CCSCC1)C2 -3.86%
CCOC(=O)C1=NN(c2ccc(Cl)cc2)/C(=C/C2=NCCc3cc(OC)c(OC)cc32)S1 -28.4%
COC(=O)[C@]12CCCCC=C1N(CCC1=CCCCC1)C(=O)[C@H](CC(=O)NCC1CCCCC1)C2 -28.6%
CCn1c(C)cc(=O)cc1-c1ccc(Cl)cc1 12.5%
CN(C)CCOc1ccc(Cl)cc1C(C)(C)C -13.6%
CCC(C)N(C(=O)CSc1ncnc2c1cnn2-c1ccccc1)C1CCS(=O)(=O)C1 (configuration not stated) -9.61%
Nc1ncnc2c1ncn2[C@@H]1O[C@H](C(=O)N2CCSC2)[C@@H](O)[C@H]1O 3.32%
COCCNc1nc(Nc2ccccc2Cl)c2sc(-c3ccccc3)cc2n1 -12.6%
Cn1c(=N)n(CC(O)c2cccs2)c2ccccc21 (configuration not stated) 0%
CCN(CC)C(=O)CSc1ncnc2c1cnn2-c1ccccc1 -11.6%
COc1ccccc1-c1n[nH]nc1C1=CC(=O)CC(C)(C)C1 -12.1%
CN(c1ccccc1)c1nc(N)c([N+](=O)[O-])c(NCc2ccco2)n1 -23.7%
CN/C(=C\[N+](=O)[O-])NCCSCc1csc(CN(C)C)n1 0.154%
COc1ccc(N2C(=O)c3ccccc3NC2c2ccc(OC)c(CN3CCOCC3)c2)cc1 (configuration not stated) -2.56%
O=C(COC(=O)CCc1c[nH]c2ccccc12)Nc1cccc(Cl)c1 8.98%
Cc1cc(C)c2c(=O)n3c(nc2c1)C(CC(C)C)NC(=O)c1cc2ccccc2cc1-3 (configuration not stated) 24.5%
COc1ccc(S(=O)(=O)N2CCN(C)CC2)c(C)c1 -5.01%
Cc1ccc(C(=O)Nc2c(C#N)c(C)c(C)n2Cc2ccccc2)cc1 -11.6%
CC(C)C[C@@H]1Cc2[nH][nH]c(=O)c2[C@H](CCc2ccccc2)O1 -2.24%
COc1ccc(Nc2ncnc3sc(C)cc23)cc1 1.88%
COc1cccc(-c2nc3nc(C)cc(C)n3c2NC2CCCCC2)c1 8.2%
CC1CCC(C(C)C)C(=O)/C1=C\c1ccc(NC(=O)CCC(=O)O)cc1 (configuration not stated) 0%
COC(=O)Cc1ccc(NC(=S)NCc2ccccc2)cc1 0.636%
Cc1ccc(OCCC(=O)OCC(=O)N2c3ccccc3NC(=O)C2(C)C)cc1 11%
CCCCN1Cc2c(nc3cc(-c4ccccc4)[nH]n3c2=O)C1=O 13%
COc1ccc(NC2CCCN(C(=O)c3ccccc3-c3ncc[nH]3)C2)cc1 (configuration not stated) 20.4%
CCCCN(CCCC)C(=O)CCS(=O)(=O)c1ccc2c(c1)n(C)c(=O)c(=O)n2C 7.06%
O=C(COC(=O)c1ccc(S(=O)(=O)N2CCCCCC2)cc1)Nc1ccccc1C(F)(F)F 23%
COC(=O)[C@@]1(Cc2ccc(OC)cc2)[C@H]2c3cc(C(=O)N4CCCC4)n(Cc4ccc(OC(F)(F)F)cc4)c3C[C@H]2CN1C(=O)c1ccccc1 0%
CC(=O)Nc1ccccc1C(=O)C(=O)Nc1ccc(F)cc1 6.97%
CC1CCC2(CC1)NC(=O)N(CC(=O)NCc1ccco1)C2=O (configuration not stated) 5.54%
Cc1ccc(Cc2c(-c3ccc(C)cc3)nc3c4ccccc4ccn23)cc1 27.7%
CCCCNC(=O)N1CCCC(N(C)CCc2ccc(OC)c(OC)c2)C1 (configuration not stated) 1.87%
CCNC(=O)CCc1nc(-c2ccc(C(C)(C)C)cc2)no1 -3.31%
Cc1cccc(C)c1NC(=O)C(c1ccc(C(F)(F)F)cc1)n1c(=O)c(-c2ccco2)nc2ccccc21 (configuration not stated) -1.25%

Activity change, active:
COc1ccc(C(=O)/C=C/c2cccnc2)c(OC)c1 -96.6%
COc1ccc(-c2nnc(SC(=O)N3c4ccccc4Sc4ccccc43)o2)cc1 -101%
O=C(CCCN1CCc2[nH]c3ccc(F)cc3c2C1)c1ccc(F)cc1 -79.8%
CCCCNc1nc2c(c(=O)n(C)c(=O)n2C)n1Cc1cccc(OC)c1 -59.5%
CN(C)CCNc1ccc(-c2n[nH]c(=O)c3ccccc23)cc1[N+](=O)[O-] -56.7%
O=[N+]([O-])c1ccc(O)c(/C=N/Nc2ccccc2[N+](=O)[O-])c1 -51.4%
C=CC[n+]1c(-c2ccc(C)cc2)csc1NNC(=O)Nc1ccccc1 -79.2%
COC(=O)c1c(NC(=O)COc2ccc(Cl)cc2Cl)sc2c1CC(C)(C)NC2(C)C -99.6%
Cc1cccc(OCC(O)CN2CCN(CCN3C(=O)c4cccc5cccc(c45)C3=O)CC2)c1C (configuration not stated) -52.3%
CC(C)CCN1C(=O)c2ccc(C(=O)Nc3cccc(S(N)(=O)=O)c3)cc2C1=O -61%
CC(C)N=C1CCCC1C(=S)SSC(=S)C1CCCC1=NC(C)C (configuration not stated) -104%
Cc1nn(Cc2ccc(Cl)cc2)c(Cl)c1/C=N/NC(=O)c1cccnc1 -70.6%
CCOC(=O)c1c(Cc2ccc(Cl)cc2)c[nH]c1C -74.6%
O=C(CC(O)(C(F)(F)F)C(F)(F)F)Nc1ccc(Cl)c(Cl)c1 -71.8%
COc1ccccc1-n1c(C)nc2cc(C(=O)NCc3ccc4c(c3)OCO4)ccc21 -65.9%
NC1=CC(=O)C(=O)c2cccnc21 -59.7%
CCc1cc(=O)oc2cc(OCC(=O)N3CCCc4ccccc43)ccc12 -60.9%

— PubChem BioAssay AID743279 (National Center for Advancing Translational Sciences (NCATS), 2014)
